A number with no mark means an inactive call. For some assays here: Results with a measured potency or affinity are listed apart. Activity calls are given as the source filed them. Unless noted, the rule behind the calls is not given here.
Assays:
[1] = antimalarial activity against Dd2 strain (AID 2302;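 active = growth inhibition above 50% at the single 2 µM test dose, taken to imply half-maximal potency below 2 µM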;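 note: 0% = DMSO untreated growth and 100% = chloroquine plus artemisinin killed control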); conditions: P. falciparum Dd2 in RBCs, LDH growth readout, 72 h; at 2 µM; active compounds read high
[2] = HepG2 cytotoxicity, primary screen, cytotoxicity control for P. falciparum antimalarial project, cell-based, ATP luminescence (AID 2303;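 active = inhibition above 50%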;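 note: 0% = DMSO wells and 100% = digitonin-killed cells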); conditions: HepG2 viability, 24-48 h, at 10 µM, active compounds read high
[3] = biological target: L-lactate dehydrogenase (Plasmodium falciparum (isolate CDC / Honduras)) (UniProt Q27743); experiment: PfLDH activity inhibition – cell lysate, 3D7 strain, counter-screen for P. falciparum growth inhibition project (AID 2304);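 note: 0% = vehicle and 100% = reference inhibitor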; conditions: P. falciparum 3D7 crude extract, LDH APAD/NBT absorbance; at 2 µM; active compounds read high
[4] = inhibition of 3D7 malaria parasite growth – strain 3D7 (AID 2306);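 note: 0% = DMSO wells and 100% = chloroquine plus artemisinin control wells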; conditions: P. falciparum 3D7 erythrocytic growth, LDH absorbance, 72 h; at 2 µM; active compounds read high
[5] = biological target: Calcium-dependent protein kinase 1 (Plasmodium falciparum (isolate 3D7)) (UniProt P62344); experiment: PfCDPK1 kinase inhibitors, biochemical, TCAMS library (AID 1159585; cut-off not given, nearly all actives have IC50 up to about 0.98 µM;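 note: inhibitors leave more ATP so luminescence rises with inhibition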); conditions: recombinant PfCDPK1, Kinase-Glo ATP depletion luminescence
[6] = biological target: Plasmodium falciparum protein kinase 6 (PK6, PF3D7_1337100) (UniProt Q8IDW1); experiment: PfPK6 kinase inhibitors, biochemical, TCAMS library (AID 1159586); conditions: recombinant PfPK6, Kinase-Glo ATP depletion luminescence
[7] = biological target: Protein kinase 7 (PK7), Plasmodium falciparum 3D7 (PF3D7_0213400) (UniProt Q7YTF7); experiment: inhibition of Plasmodium PK7 catalytic activity – biochemical, TCAMS antimalarial set, Kinase-Glo luminescence (AID 1159587); conditions: recombinant PfPK7, Kinase-Glo ATP depletion luminescence
[8] = biological target: Calcium-dependent protein kinase 4 (Plasmodium falciparum (isolate 3D7)) (UniProt Q8IBS5); experiment: PfCDPK4 kinase inhibitors, biochemical, TCAMS library (AID 1159588; cut-off not given, nearly all actives have IC50 up to about 0.91 µM); conditions: recombinant PfCDPK4, Kinase-Glo ATP depletion luminescence
Chain of Calcium-dependent protein kinase 4 (Plasmodium falciparum (isolate 3D7)) (Q8IBS5 whole entry, looked up): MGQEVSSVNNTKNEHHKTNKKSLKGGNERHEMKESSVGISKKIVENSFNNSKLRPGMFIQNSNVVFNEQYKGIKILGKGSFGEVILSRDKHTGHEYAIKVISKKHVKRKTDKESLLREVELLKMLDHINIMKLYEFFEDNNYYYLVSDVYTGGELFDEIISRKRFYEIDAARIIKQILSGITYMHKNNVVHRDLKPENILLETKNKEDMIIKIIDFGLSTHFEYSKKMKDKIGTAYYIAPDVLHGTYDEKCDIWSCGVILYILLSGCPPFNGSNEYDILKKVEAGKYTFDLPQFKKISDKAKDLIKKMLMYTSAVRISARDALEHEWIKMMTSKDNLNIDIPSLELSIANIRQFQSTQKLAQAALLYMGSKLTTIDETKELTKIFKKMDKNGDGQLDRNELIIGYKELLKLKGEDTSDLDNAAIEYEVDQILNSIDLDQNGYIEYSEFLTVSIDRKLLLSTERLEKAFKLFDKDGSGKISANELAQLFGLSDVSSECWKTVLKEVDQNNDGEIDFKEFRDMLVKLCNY

Chain of Plasmodium falciparum protein kinase 6 (PK6, PF3D7_1337100) (Q8IDW1 1-305): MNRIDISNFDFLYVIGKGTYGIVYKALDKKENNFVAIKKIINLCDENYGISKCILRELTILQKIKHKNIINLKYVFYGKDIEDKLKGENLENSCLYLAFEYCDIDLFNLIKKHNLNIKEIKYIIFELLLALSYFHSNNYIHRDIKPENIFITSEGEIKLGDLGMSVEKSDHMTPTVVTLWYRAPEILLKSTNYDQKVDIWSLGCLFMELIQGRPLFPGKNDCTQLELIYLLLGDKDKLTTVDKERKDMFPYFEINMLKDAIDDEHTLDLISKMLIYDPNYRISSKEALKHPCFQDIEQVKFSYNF
Chain of L-lactate dehydrogenase (Plasmodium falciparum (isolate CDC / Honduras)) (Q27743 whole entry, looked up): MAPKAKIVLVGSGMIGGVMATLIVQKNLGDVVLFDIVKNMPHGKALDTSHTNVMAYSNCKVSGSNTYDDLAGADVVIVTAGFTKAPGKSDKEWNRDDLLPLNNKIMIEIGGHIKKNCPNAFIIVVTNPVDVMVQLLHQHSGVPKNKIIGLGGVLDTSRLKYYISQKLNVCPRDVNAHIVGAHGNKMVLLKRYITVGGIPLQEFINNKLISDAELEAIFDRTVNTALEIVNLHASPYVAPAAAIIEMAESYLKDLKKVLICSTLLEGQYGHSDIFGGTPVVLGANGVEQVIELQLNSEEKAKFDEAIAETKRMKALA
Chain of Calcium-dependent protein kinase 1 (Plasmodium falciparum (isolate 3D7)) (P62344 whole entry, looked up): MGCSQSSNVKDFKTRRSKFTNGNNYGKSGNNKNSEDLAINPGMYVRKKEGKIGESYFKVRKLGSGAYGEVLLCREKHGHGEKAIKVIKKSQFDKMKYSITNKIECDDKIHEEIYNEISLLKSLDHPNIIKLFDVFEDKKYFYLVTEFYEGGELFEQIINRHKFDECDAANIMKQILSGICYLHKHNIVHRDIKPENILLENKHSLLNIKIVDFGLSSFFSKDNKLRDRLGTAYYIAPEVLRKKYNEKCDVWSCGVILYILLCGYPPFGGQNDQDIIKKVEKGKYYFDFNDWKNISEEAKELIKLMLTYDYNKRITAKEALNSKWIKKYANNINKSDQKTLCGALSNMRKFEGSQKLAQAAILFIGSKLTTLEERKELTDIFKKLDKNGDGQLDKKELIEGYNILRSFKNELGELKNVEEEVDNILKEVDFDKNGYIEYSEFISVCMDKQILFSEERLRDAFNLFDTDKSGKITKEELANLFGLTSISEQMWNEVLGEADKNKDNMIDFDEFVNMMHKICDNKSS
Chain of Protein kinase 7 (PK7), Plasmodium falciparum 3D7 (PF3D7_0213400) (Q7YTF7 1-343): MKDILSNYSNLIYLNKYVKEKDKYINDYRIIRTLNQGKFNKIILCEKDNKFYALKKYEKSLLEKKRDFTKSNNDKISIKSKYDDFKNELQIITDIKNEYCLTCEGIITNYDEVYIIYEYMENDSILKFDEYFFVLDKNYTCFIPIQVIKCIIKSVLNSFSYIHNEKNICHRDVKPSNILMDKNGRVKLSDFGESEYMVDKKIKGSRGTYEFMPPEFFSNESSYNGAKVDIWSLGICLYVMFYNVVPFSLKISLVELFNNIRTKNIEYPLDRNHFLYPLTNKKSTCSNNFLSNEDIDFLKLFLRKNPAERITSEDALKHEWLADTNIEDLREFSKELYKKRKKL

Row | Structure (SMILES) | growth inhibition [1] | inhibition [2] | inhibition [3] [%] | growth inhibition [4] | outcome [5] | outcome [6] | outcome [7] | outcome [8]
1 | Cc1cc(N[C@@H](Cc2ccccc2)C(=O)NC2CCCC2)nc(NCCOc2ccccc2)n1 | 48% | 40% | 0 | 98% (active) | inactive | inactive | inactive | inactive
2 | COc1ccc(Nc2nccc(N3CCC(NC(=O)c4cc5ccccc5s4)C3)n2)cc1 (stereo unspecified) | 86% (active) | 1% | 4 | 99% (active) | inactive | inactive | inactive | inactive
3 | Oc1ccc(C2CNCCc3c2cc(O)c(OCc2ccccc2)c3Cl)cc1 (stereo unspecified) | 8% | 14% | 5 | 98% (active) | inactive | inactive | inactive | inactive
4 | Cc1sc2cc(Cl)cc(Cl)c2c1S(=O)(=O)Nc1ccc2nccc(N3CCNCC3)c2c1 | 99% (active) | 24% | -8 | 100% (active) | inactive | inactive | inactive | inactive
5 | CN(C)c1cccc2c1nc(-c1ccco1)n2CC1CCCN1 (stereo unspecified) | 46% | -1% | 6 | 86% (active) | inactive | inactive | inactive | inactive
6 | CC(C)(CNC(=O)C1CCN(CC2CCCCC2)CC1)c1nc(-c2ccc(Cl)c(O)c2)c(-c2ccncc2)[nH]1 | 31% | -6% | -3 | 98% (active) | inactive | inactive | inactive | inactive
7 | Cc1ccc(NC(=O)NC2CCN(c3ccnc4cc(Cl)ccc34)CC2)cc1 | 47% | 4% | -2 | 101% (active) | inactive | inactive | inactive | inactive
8 | Cc1cccc2[nH]c(-c3cccc(-c4ccc(NC(=O)c5ccc(=O)[nH]n5)cc4)c3)nc12 | 27% | 18% | 1 | 101% (active) | inactive | inactive | inactive | inactive
9 | CN(C)CCCOc1ccc(CNCC(C)(C)c2nc(-c3ccc(Cl)c(O)c3)c(-c3ccncc3)[nH]2)cc1 | 58% (active) | 64% (active) | -2 | 102% (active) | inactive | inactive | inactive | inactive
10 | CCNc1cc(C(=O)N[C@@H](Cc2ccccc2)[C@H](O)CNC2(C(C)C)CCC2)cc(N2CCCCS2(=O)=O)c1 | 85% (active) | -3% | -2 | 99% (active) | inactive | inactive | inactive | inactive
11 | Cc1sc2ncnc(Sc3nc4ccccc4[nH]3)c2c1C | 100% (active) | 14% | 1 | 99% (active) | inactive | inactive | inactive | inactive
12 | CN1CCC(C(=O)N(Cc2ccc(-c3ccc(CNCCc4ccccc4)cn3)cc2)C2CCN(Cc3ccccc3)CC2)CC1 | 99% (active) | 24% | -6 | 100% (active) | inactive | inactive | inactive | inactive
13 | COc1ccc2c(NN=Cc3ccncc3)ccnc2c1 | 6% | -12% | -3 | 95% (active) | inactive | inactive | inactive | inactive
14 | Cc1ccc(N2C(N)=NC(N)=NC2c2ccccc2)cc1 (stereo unspecified) | 1% | 11% | -1 | 94% (active) | inactive | inactive | inactive | inactive
15 | O=c1cc(NCCCNCc2cccc(OC(F)(F)C(F)F)c2)[nH]c2ccccc12 | 7% | 6% | -5 | 81% (active) | inactive | inactive | inactive | inactive
16 | Cc1cccc2[nH]c(-c3ccc(-c4ccc(CNCc5cnn(-c6ccccc6)n5)cc4)cc3)nc12 | 99% (active) | 35% | -4 | 101% (active) | inactive | inactive | inactive | inactive
17 | CC(C)CNCc1ccc(-c2cccc(CNc3ccc4ncccc4c3)c2)cc1 | 31% | 29% | -2 | 96% (active) | inactive | inactive | inactive | inactive
18 | CCOc1ccc(-c2nc(NC(=O)CS(=O)(=O)c3ccccc3)sc2C)cc1 | 59% (active) | 6% | 2 | 100% (active) | inactive | inactive | inactive | inactive
19 | O=C(/C=C/c1ccc(Cl)cc1)NCCCCCN1CCCC(C(=O)Nc2ccc(Cl)cc2)C1 (stereo unspecified) | 6% | 24% | 8 | 94% (active) | inactive | inactive | inactive | inactive

Row | Structure (SMILES) | growth inhibition [1] | inhibition [2] | inhibition [3] [%] | growth inhibition [4] | outcome [5] | outcome [6] | outcome [7] | outcome [8]
20 | COc1cccc(-c2ccc3c(-c4cccc(NC(C)=O)c4)cnc(N)c3c2)c1 | 83% (active) | 71% (active) | -6 | 99% (active) | inactive | inactive | inactive | inactive
21 | COc1ccc(CCOc2c(C)nc(N)nc2N)cc1OC | 22% | 66% (active) | 4 | 96% (active) | inactive | inactive | inactive | inactive
22 | CCC(=O)N[C@@H]1CN[C@@H](C#Cc2cc3c(Nc4ccc(OCc5cccc(F)c5)c(Cl)c4)ncnc3s2)C1 | -5% | 46% | -3 | 82% (active) | inactive | inactive | inactive | inactive
23 | COc1ccc(C2CC(=O)C3=C(C2)NC(C)=C(C(=O)OC(C)C)C3c2cccc(O)c2)cc1OC (stereo unspecified) | 85% (active) | -2% | -4 | 100% (active) | inactive | inactive | inactive | inactive
24 | O=C(Nc1ccc(S(=O)(=O)NCCCN2CCOCC2)cc1)c1cc(-c2ccccc2)n[nH]1 | 29% | 16% | 1 | 82% (active) | inactive | inactive | inactive | inactive
25 | Cc1cccc2[nH]c(-c3ccc(-c4cccc(NC(=O)c5cnccc5C(F)(F)F)c4)cc3)nc12 | 13% | 25% | 0 | 84% (active) | inactive | inactive | inactive | inactive
26 | O=c1cc(-c2ccc3ccccc3c2)[nH]c2ccccc12 | 44% | 25% | -3 | 81% (active) | inactive | inactive | inactive | inactive
27 | CCc1ccc(NC(=O)N(CCCN2CCN(C)CC2)Cc2csc(-c3ccc(CNCc4ccccc4)cc3)n2)cc1 | 80% (active) | 17% | -1 | 99% (active) | inactive | inactive | inactive | inactive
28 | O=C(Nc1ccc(Cl)cc1)N[C@H]1CCN(Cc2ccc(OCCCN3CCCCC3)cc2)C1 | -1% | 29% | -2 | 103% (active) | inactive | inactive | inactive | inactive
29 | Cc1ccc2c(c1)NC[C@@]21CCN(C[C@@H](O)C2CCN(c3cc(C#N)ccn3)CC2)C[C@@H]1C | 79% (active) | 28% | -2 | 90% (active) | inactive | inactive | inactive | inactive
30 | CCCCCN1CCCN(Cc2cccc(NC(=O)c3ccc(Cl)c(Cl)c3)c2)CC1 | 28% | 30% | 0 | 89% (active) | inactive | inactive | inactive | inactive
31 | COc1ccc2nccc(N3CCC(SCCNCc4ccc5c(n4)NC(=O)CS5)C3)c2n1 (stereo unspecified) | 100% (active) | 34% | 2 | 95% (active) | inactive | inactive | inactive | inactive
32 | COc1ccc2nccc([C@@H](O)CN3CCC(NCc4cc5ccccc5nn4)CC3)c2c1 | 16% | 5% | -1 | 94% (active) | inactive | inactive | inactive | inactive
33 | CCn1ncc2c(NC3CCOCC3)c(CNC(=O)c3ccnn3C)c(C)nc21 | 98% (active) | -11% | -2 | 98% (active) | inactive | inactive | inactive | inactive
34 | Cc1cc2nc(-c3cc(Br)ccc3O)c(-c3cc(Br)ccc3O)nc2cc1C | 12% | 2% | -1 | 96% (active) | inactive | inactive | inactive | inactive
35 | Cc1ccc(CCNCC(O)c2cccc(C(F)(F)F)c2)cc1 (stereo unspecified) | 83% (active) | -3% | 0 | 94% (active) | inactive | inactive | inactive | inactive
36 | Cc1cccc2[nH]c(-c3ccc(-c4cccc(CN5CCN(CCO)CC5)c4)cc3)nc12 | 55% (active) | 20% | -3 | 100% (active) | inactive | inactive | inactive | inactive
37 | O=C(CCC1CCCCC1=O)c1ccccc1 (stereo unspecified) | 3% | 0% | -4 | 91% (active) | inactive | inactive | inactive | inactive
